Measured values: PubChem BioAssay AID1347072 (National Center for Advancing Translational Sciences (NCATS), 2019)
The whole screen tested about 44,000 compounds, of which fewer than 10 were called active. Another 2% or so got no clear call; they are omitted. Calls come from the whole dose curve; as a rule, active = well fitted curve in the direction sought with a large enough effect; inconclusive = small, poorly fitted or top-dose-only effect, or another doubt; inactive = no such curve, though single readings can be large or run the other way. The list is a sample of the results.

Each compound was assayed against Galactokinase (Homo sapiens) (UniProt P51570) (assay: qHTS Assay for Inhibitors of Human Galactokinase (GALK): NCGC Sytravon Library Screen). Conditions: recombinant GALK, Kinase-Glo ATP luminescence, 1 h; series mostly up to 57.5 µM; activity, negative = inhibition: at the top concentration.
From the text: Inherited deficiency of galactose-1-phosphate uridyltransferase (GALT) can result in a potentially lethal disorder called Classic Galactosemia (OMIM 230400). Several lines of evidence indicate that an elevated level of galactose-1-phosphate (gal-1-p), the product of galactokinase (GALK), is a major, if not sole, pathogenic mechanism in patients with classic galactosemia. Therefore, finding inhibitors of GALK is a potential novel therapy for this inherent metabolic disease and is the long term goal of this project. This screen is run against the NCGC Sytravon compound library collection. GALK (provided by Kent Lai) was assayed using ATP and D-(+)-Galactose (Sigma-Aldrich cat# G0750) as substrates. Promega Kinase-Glo Plus technology was used to detect kinase activity. Reactions with and without GALK were used as negative and positive controls together with Protein Tyrosine Phosphatase CD45 inhibitor (EMD Bioscience cat# 540215) which is shown to inhibit GALK activity. Decrease in activity corresponds to inhibition of the enzyme is the desired outcome for this assay. NIH Molecular Libraries Probe Production Network [MLPCN] NIH Chemical Genomics Center [NCGC] Grant: R03 MH085689-01 PI Name: Kent Lai Ph.D., University of Utah
NCGC Assay Protocol Summary: Three uL/well of ATP-buffer solution (35 uM ATP, 20mM HEPES pH8.0, 5 mM MgCl2, 60 mM NaCl, 1 mM DTT, 0.01% BSA final concentration) was dispensed into 1536-well, assay plates (Greiner, solid white medium-binding plates) with Aurora Discovery BioRAPTR Flying Reagent Dispenser (FRD; Beckton-Dickenson). Compound solution (23 nL) was transferred to the assay plate using the Kalypsys 1536-pin tool. One uL/well GALK-galactose solution (5 nM GALK, 100 uM galactose, 20 mM HEPES pH8.0, 5 mM MgCl2, 60 mM NaCl, 1 mM DTT, 0.01% BSA final concentration) was then added using the FRD yielding a total kinase reaction volume of 4 uL/ well. After 1 hour of room temperature incubation, 4 uL Kinase-Glo Plus reagent was added for a final assay volume of 8 uL/ well. Luminescence was detected with the ViewLux plate reader (Perkin Elmer, Waltham, MA) after 10 min incubation using a 1 sec exposure time and 2x binning.
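Note: plate controls were full GALK reaction for no effect and reaction lacking GALK for full effect.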

Sequence of Galactokinase (Homo sapiens) (P51570 whole entry, looked up): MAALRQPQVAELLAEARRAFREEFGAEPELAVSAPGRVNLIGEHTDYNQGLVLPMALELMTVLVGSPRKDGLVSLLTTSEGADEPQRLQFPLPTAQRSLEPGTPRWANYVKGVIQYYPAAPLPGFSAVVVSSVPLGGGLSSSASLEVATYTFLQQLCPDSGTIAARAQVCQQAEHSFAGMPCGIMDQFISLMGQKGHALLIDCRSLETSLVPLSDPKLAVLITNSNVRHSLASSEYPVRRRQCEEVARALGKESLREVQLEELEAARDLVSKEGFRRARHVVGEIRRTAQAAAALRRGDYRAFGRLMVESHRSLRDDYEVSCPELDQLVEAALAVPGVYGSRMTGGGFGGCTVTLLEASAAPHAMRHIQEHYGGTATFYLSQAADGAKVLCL

activity, negative = inhibition, inactive:
O=S(=O)(NCC(c1ccco1)N1CCOCC1)c1cc(F)ccc1F (stereo unspecified) -5.26%
COc1ccc(-c2nc(C)c(CCNC(=O)c3ccc(C(F)(F)F)cc3)s2)cc1OC -7.93%
CCOC(=O)c1cccc(NC(=O)C(Cc2ccccc2)NS(=O)(=O)c2cccc3nsnc23)c1 (stereo unspecified) 7.9%
Cc1ccccc1Nc1nn2c(=O)c3ccc(C(=O)NCCc4ccc(Cl)cc4)cc3nc2s1 0.366%
CCOc1ccc(C(=O)N2CCN(CCc3ccccn3)CC2)cc1 0.691%
COc1ccccc1CNCc1ccc(C(=O)O)s1 -3.41%
COc1ccccc1CNC(=O)c1ccccc1NC(=O)c1nsc2ccccc12 -9.67%
Cc1sc2ncn(CC(=O)N3CCN(c4ccc(F)cc4)CC3)c(=O)c2c1S(=O)(=O)N1CCN(c2ncccn2)CC1 0.246%
COc1ccc(OC)c(NC(=O)/C=C/c2ccc(C)o2)c1 2.78%
Cc1ccc(CNC(=O)CCC(=O)N2Cc3ccccc3Oc3ncccc32)cc1 -0.764%
Cc1nn(CC(=O)NCCc2ccccc2)c(=O)c2c1sc1ccccc12 -10.7%
COc1ccc(OC)c(NC(=O)CN2CCCN(Cc3cc(C)ccc3C)S2(=O)=O)c1 1.05%
O=C(NCCCN1CCN(c2cccc(Cl)c2)CC1)c1nnc(Cc2ccc(F)cc2Cl)o1 0.501%
CC1=C(c2ccc(C)c(C)c2)S(=O)(=O)NC1=NCc1ccccc1Cl 3.69%
COc1ccc(S(=O)(=O)NCCc2cc3ccc(C)c(C)c3[nH]c2=O)cc1 1.2%
CCc1cccc(C)c1Nc1c(-c2ccc(N(C)C)cc2)nc2ncccn12 1.49%
COc1ccc(NC(=O)Cn2c(=O)n(Cc3ccc(C(=O)NCc4ccccc4Cl)cc3)c(=O)c3ccccc32)cc1 1.58%
CCC(=O)Nc1ccc2nc(SCC(=O)N3CCc4ccccc43)sc2c1 1.4%
Cc1ccc(-n2c3nc(=O)[nH]c(=O)c-3cc3c(Cl)cccc32)cc1 -0.166%
Cc1ccc(SCC(=O)Nc2ccc3oc(-c4ccccc4C)nc3c2)cc1 -12.2%
COc1ccc(NC(=O)CSc2nc3ccccc3n2CC(=O)N2CCCCC2C)cc1 (stereo unspecified) -1.23%
CCOc1ccc(CCNC(=O)CSc2cc(=O)n(C)c3ccc(Cl)cc23)cc1OCC 0.0807%
O=C(Cn1c(=O)n(Cc2ccccc2)c(=O)c2sc3ccccc3c21)Nc1ccccc1F 5.92%
Cc1cccc2c(=O)cc(CSc3ccccc3NC(=O)C(C)C)[nH]c12 -0.731%
COc1cc(OC)c(OC)cc1/C=C/c1nc2cc3ccccc3cc2c(=O)n1-c1ccc(F)c(Cl)c1 -0.852%
Cc1ccc(C(=O)Nc2nc(-c3ccccc3)ns2)cc1 0.054%
Cc1ccc(C)c(Cn2c(=O)n(CCC(=O)NCc3ccc4c(c3)OCO4)c(=O)c3sccc32)c1 -5.4%
Cc1ccc(CNS(=O)(=O)c2ccc(C(=O)N(C)C)s2)cc1 2.1%
O=C(NCc1ccc2c(c1)CCN2C(=O)c1ccccc1)Nc1cc(F)ccc1F -8.63%
CN(C(=O)CSc1nc2ccccc2n1Cc1ccccc1C#N)c1ccccc1 -3.63%
CCCn1c2ccccc2c2cnn(CC(=O)NCC3CCN(Cc4ccc(C)cc4)CC3)c(=O)c21 0.1%
COc1ccc(-c2noc(CSc3nnc(-c4ccccc4)n3-c3ccc(F)cc3)n2)c(OC)c1 3.13%
Cc1nnc(NC(=O)CSc2nc3c([nH]c4ccccc43)c(=O)n2-c2cccc(Cl)c2)s1 -7.52%
CCOc1ccc(CCNC(=O)c2cc3c(=O)n(C)c4ccccc4c3n2C)cc1 1.83%
O=C(CSc1nc2c(c(=O)[nH]1)CN(Cc1ccc(F)cc1)CC2)Nc1ccccc1Cl 3.32%
O=C(Cc1ccc(Cl)cc1)NCC(c1cccs1)S(=O)(=O)c1ccc(Cl)cc1 (stereo unspecified) 0.239%
O=C(Nc1ccc(Br)cc1)c1ccc(Br)c(S(=O)(=O)NCc2ccccc2)c1 0.305%
Cc1ccc(-c2cn3c(n2)sc2cc(C(=O)NCc4cccs4)ccc23)c(C)c1 4.3%
CCc1ccccc1NC(=O)c1ccc(F)c(S(=O)(=O)NC2CCCCCC2)c1 1.07%
CCc1cccc(NC(=O)CSc2nccn2C)c1 -2.55%
COc1ccc(CCNc2ncnc3c2cnn3-c2ccc(C)cc2)cc1 0.59%
Cc1cccc(-c2nc(SCc3ccc(Br)cc3)n3[nH]c(=O)cc3n2)c1 4.56%
CC(CCCc1ccccc1)NC(=O)c1nn(-c2ccc(Cl)cc2)nc1CO (stereo unspecified) 2.68%
COc1ccc(CNc2nc(-c3ccc(Cl)cc3)cc(C(F)(F)F)n2)cc1 -1.42%
CCn1cc(CCC(=O)NCc2ccc(F)cc2)c2ccccc21 3.15%
CCN(c1ccc(Cl)cc1)S(=O)(=O)c1nnc(NC(=O)c2ccco2)s1 1.43%
CCc1nn(CC(=O)Nc2cccc(C)c2C)c(=O)c2cc3sccc3n12 -10.4%
Cc1c(Cl)cccc1NC(=O)C1CCCN(C(=O)c2cnn(-c3ccccc3)c2-n2cccc2)C1 (stereo unspecified) 5.36%
CCc1ccccc1OCCSc1nc(-c2cccs2)nc2cc(=O)[nH]n12 -3.94%
COc1ccc2cc(-c3nc(Cl)c4c5c(sc4n3)CC(C)CC5)c(=O)oc2c1 (stereo unspecified) 7.47%
Cc1ccc2cccc(NC(=O)C(C)Oc3ccc(C)c(C)c3)c2n1 (stereo unspecified) 2.77%
CCCCc1nn2c(=O)cc(COC(=O)c3ccccc3NC(=O)C(C)(C)C)nc2s1 0.0179%
O=C(CSc1nc(=O)[nH]c2c1CCCC2)Nc1cc(C(F)(F)F)ccc1Cl -1.93%
CC(NC(=O)c1cc2c(=O)n3ccccc3nc2n(C(C)C)c1=N)c1ccccc1 (stereo unspecified) 16.3%
COc1ccccc1CNS(=O)(=O)c1cc(Br)cc2c1N(C(C)=O)C(C)C2 (stereo unspecified) -5.64%
Cn1c(=O)cc(OCC(=O)N2CCN(c3ccccc3F)CC2)c2ccccc21 0.123%
COc1ccc(CNC(=O)CCc2c(C)nn(-c3ccc(N4CCCC4)nn3)c2C)cc1 -0.105%
O=S(=O)(NCCS(=O)(=O)N1CCN(c2ccccc2)CC1)c1ccc(Cl)cc1 2.24%
CCCN1CCN(CCCNC(=O)c2ccc3nc(Cc4ccccc4)oc3c2)CC1 -0.181%
CCN(Cc1ccccc1)C(=O)c1cn(-c2cccc(OC)c2)c(=O)c2ccccc12 0.495%
COc1ccc(NS(=O)(=O)c2cc3c4c(c2)CC(=O)N4CCC3)cc1Cl 0.222%
CC(=O)N1CCCc2ccc(NS(=O)(=O)c3ccc(F)cc3F)cc21 0.29%
CCc1nc(-c2cc(S(=O)(=O)N3CCN(c4ccc(OC)cc4)CC3)ccc2OC)no1 3.93%
Cc1ccc(NC(=O)Cn2c(=O)n(-c3ccccc3)c(=O)c3c4c(sc32)CCCC4)cc1 6.16%
COc1cccc(CNC(=O)CN2C(=O)CCc3cc(S(=O)(=O)N4CCOCC4)ccc32)c1 -0.942%
C#CCOc1ccc(C2CC(=O)Nc3c2c(C)nn3-c2nc(C)cc(C)n2)cc1 (stereo unspecified) -0.329%
Cc1cccc(NC(c2cccc(F)c2)c2ccc3ccc(C)nc3c2O)n1 (stereo unspecified) -1.92%
O=C(CCS(=O)(=O)c1cc(Br)cc2c1N(C(=O)C1CC1)CC2)Nc1ccc(Br)cc1F 1.92%
CCOC(=O)c1ccc(N2C(=O)c3n[nH]c(-c4ccco4)c3C2c2ccc(O)cc2)cc1 (stereo unspecified) 0.26%
O=C(CC1Oc2ccc(Cl)cc2NC1=O)NCc1ccccc1 (stereo unspecified) -9.65%
COc1ccc(-n2c(C)nc3c(cnn3-c3ccc(F)cc3)c2=O)cc1 6.98%
COc1ccc(CCN2C(=O)N(c3cccc(OC)c3)C(=O)C2CC(=O)Nc2ccccc2)cc1 (stereo unspecified) 4.98%
COc1ccc(CCNC(=O)CCc2c(C)nc3c(c(C)nn3-c3ccc(C)c(C)c3)c2C)c(OC)c1OC -1.7%
O=C1CCCc2cc(S(=O)(=O)N3CCCC(C(=O)NCc4ccccc4)C3)ccc2N1 (stereo unspecified) 0.641%
COc1ccccc1NC(=O)CSc1oc(-c2ccco2)nc1S(=O)(=O)c1ccc(Br)cc1 -0.198%
O=C(CSc1cn(CC(=O)N2CCOCC2)c2ccccc12)Nc1ccccc1 -10.9%
CCCNc1ncnc2c1c(-c1ccccc1)cn2-c1ccc(OCC)cc1 -0.973%
COc1cccc(CNC(=O)c2ccc3c(c2)sc2nc(-c4cccc(OC)c4)cn23)c1 1.05%
COc1ccc(NC(=O)N2CCCn3nc(C)cc32)cc1OC 1.03%
CC(C)c1ccc(NC(=O)Cn2c3ncccc3c(=O)n2-c2ccccc2)cc1 -0.715%
Cc1cn(C)c(CC(=O)NCc2ccc(Cl)cc2)c1C(=O)O -2.28%
O=C(NCc1ccccc1)C1CCN(S(=O)(=O)c2ccc3[nH]c(=O)ccc3c2)CC1 2.14%
Cc1cc(C)c(NC(=O)CCc2c(C)nc3c(c(C)nn3C(C)(C)C)c2C)c(C)c1 0.89%
CCOC(=O)c1ccc(NC(=O)CSc2nc3c([nH]c4ccccc43)c(=O)n2C)cc1 -9.08%
COc1cccc(NC(=O)c2csnn2)c1 -5.21%
CCc1nc2c(cnn2-c2ccc(C)cc2)c(=O)n1-c1ccc(C)cc1 8.26%
CCC1(C)CC(=O)c2c(ccc3oc(C(=O)Nc4ccc(C(C)=O)cc4)c(C)c23)O1 (stereo unspecified) -4.05%
COc1ccc2oc(-c3ccc(C)c(NC(=O)c4sc5ccccc5c4Cl)c3)nc2c1 -14.9%
CCOC(=O)Cn1c(=O)n(-c2ccccc2OC)c2nc(-c3cccc(F)c3)nc(C(N)=O)c21 0.826%
Cc1ccc(NC(=O)c2cn3c4c(ccc(Cl)c4c2=O)OC(C)C3)cc1C (stereo unspecified) -3.8%
CCCCS(=O)(=O)c1oc(-c2cccs2)nc1S(=O)(=O)c1ccccc1 3.76%
O=C(CSc1ncc(CO)n1Cc1ccc(F)cc1)NCc1ccco1 -0.478%
CNc1ccc(-c2nc(-c3ccccc3C)no2)cc1[N+](=O)[O-] -1.05%
CCc1ccccc1NC(=O)Cn1c(=O)n(-c2cccc(C)c2)c(=O)c2c1c1cc(OC)ccc1n2C 3.81%
CCOC(=O)c1c(S(=O)(=O)N2CCCC(C(=O)NCc3cccc(C)c3)C2)c(C)n(C)c1C (stereo unspecified) 3.27%
CCOc1ccccc1NC(=O)c1ccc2c(c1)CCN2S(=O)(=O)c1ccc(C)cc1 2.78%
